# Reference: paper PMC7862700, “An all-to-all approach to the identification of sequence-specific readers for epigenetic DNA modifications on cytosine”
# Columns and labels:
# Assay in all cases: DAPPL (digital affinity profiling via proximity ligation, sequencing); 10 mM Tris-HCl pH 7.5, 50 mM NaCl, 1 mM DTT, 4% glycerol, room temperature, 30 min; GST-TFs on glutathione beads, 16-mer random dsDNA library, 0.1% formaldehyde crosslink after washing; high values mean tight binding
# [1] = target: T1, FEV (Homo sapiens, UniProt Q99581 1-238); conditions: protein: recombinant; tags: N-terminal GST; dsDNA, one strand shown
# T1 sequence: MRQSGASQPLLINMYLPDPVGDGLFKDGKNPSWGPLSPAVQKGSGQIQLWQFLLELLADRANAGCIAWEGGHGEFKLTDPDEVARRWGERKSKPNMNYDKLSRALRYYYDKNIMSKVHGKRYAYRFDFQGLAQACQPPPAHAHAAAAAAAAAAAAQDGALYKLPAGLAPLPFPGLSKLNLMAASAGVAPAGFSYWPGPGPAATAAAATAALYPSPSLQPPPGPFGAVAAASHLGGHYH
# Method in brief: (§1)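 Beads coated with glutathione captured GST-fused human transcription factors that had been expressed in yeast, and the factors were then given DNA barcodes and pooled with a tag-only sample. The pools were incubated with 200 nmole of a random double-stranded 16-mer DNA library in Tris/NaCl/DTT/glycerol buffer for 30 min at room temperature, washed, crosslinked with 0.1% formaldehyde and proximity-ligated with BsaI/T4 ligase at 37 °C for 1 h. PCR amplification and Illumina NextSeq500 sequencing came last. Binding signal is each hexamer's read frequency for a factor divided by its frequency for the tag-only sample.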
# [2] = target: ETV5 (Homo sapiens, UniProt P41161 1-510); conditions: protein: recombinant; tags: N-terminal GST; dsDNA, one strand shown
# Sequence of ETV5 (P41161 whole entry): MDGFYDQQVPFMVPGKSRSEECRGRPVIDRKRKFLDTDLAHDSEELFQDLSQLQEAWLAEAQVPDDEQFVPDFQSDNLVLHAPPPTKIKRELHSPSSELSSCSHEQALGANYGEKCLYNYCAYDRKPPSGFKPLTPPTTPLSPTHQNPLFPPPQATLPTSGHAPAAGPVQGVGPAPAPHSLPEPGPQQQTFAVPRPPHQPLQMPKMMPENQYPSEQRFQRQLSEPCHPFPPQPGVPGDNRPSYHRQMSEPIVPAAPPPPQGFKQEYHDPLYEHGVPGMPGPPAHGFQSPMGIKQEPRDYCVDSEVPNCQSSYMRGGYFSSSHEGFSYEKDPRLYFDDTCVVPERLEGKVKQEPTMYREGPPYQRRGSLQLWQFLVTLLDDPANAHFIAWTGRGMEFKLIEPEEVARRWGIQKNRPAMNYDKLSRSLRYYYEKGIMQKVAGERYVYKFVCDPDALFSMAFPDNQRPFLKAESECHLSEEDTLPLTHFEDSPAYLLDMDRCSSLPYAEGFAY
# Method in brief: as §1
# [3] = target: HSF1 (Homo sapiens, UniProt Q00613 1-529); conditions: protein: recombinant; tags: N-terminal GST; chain copies: 3; dsDNA, one strand shown
# Sequence of HSF1 (Q00613 whole entry): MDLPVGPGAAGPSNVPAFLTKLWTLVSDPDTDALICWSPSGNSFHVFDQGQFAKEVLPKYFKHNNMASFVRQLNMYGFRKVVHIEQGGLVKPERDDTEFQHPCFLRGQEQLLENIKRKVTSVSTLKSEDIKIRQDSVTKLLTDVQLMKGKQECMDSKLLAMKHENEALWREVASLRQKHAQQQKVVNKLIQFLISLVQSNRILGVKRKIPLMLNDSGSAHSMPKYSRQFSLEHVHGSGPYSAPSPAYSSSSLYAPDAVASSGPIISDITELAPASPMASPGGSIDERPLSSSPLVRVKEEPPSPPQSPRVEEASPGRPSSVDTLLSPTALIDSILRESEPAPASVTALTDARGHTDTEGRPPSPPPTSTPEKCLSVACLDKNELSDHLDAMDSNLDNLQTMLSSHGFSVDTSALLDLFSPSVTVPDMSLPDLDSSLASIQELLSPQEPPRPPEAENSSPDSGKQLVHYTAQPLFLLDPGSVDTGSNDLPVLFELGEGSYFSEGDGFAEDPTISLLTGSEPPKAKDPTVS
# Method in brief: as §1
# [4] = target: T2, SPIC (Homo sapiens, UniProt Q8N5J4 1-248); conditions: protein: recombinant; tags: N-terminal GST; dsDNA, one strand shown
# T2 sequence: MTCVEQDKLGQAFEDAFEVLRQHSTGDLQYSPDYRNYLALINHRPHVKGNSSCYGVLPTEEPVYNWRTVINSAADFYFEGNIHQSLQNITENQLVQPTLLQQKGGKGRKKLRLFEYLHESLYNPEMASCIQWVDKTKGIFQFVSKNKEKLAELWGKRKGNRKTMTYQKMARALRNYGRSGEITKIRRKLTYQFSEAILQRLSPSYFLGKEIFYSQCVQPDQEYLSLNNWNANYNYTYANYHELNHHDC
# Method in brief: as §1
# [5] = target: ELF4 (Homo sapiens, UniProt Q99607 1-663); conditions: protein: recombinant; tags: N-terminal GST; dsDNA, one strand shown
# Sequence of ELF4 (Q99607 whole entry): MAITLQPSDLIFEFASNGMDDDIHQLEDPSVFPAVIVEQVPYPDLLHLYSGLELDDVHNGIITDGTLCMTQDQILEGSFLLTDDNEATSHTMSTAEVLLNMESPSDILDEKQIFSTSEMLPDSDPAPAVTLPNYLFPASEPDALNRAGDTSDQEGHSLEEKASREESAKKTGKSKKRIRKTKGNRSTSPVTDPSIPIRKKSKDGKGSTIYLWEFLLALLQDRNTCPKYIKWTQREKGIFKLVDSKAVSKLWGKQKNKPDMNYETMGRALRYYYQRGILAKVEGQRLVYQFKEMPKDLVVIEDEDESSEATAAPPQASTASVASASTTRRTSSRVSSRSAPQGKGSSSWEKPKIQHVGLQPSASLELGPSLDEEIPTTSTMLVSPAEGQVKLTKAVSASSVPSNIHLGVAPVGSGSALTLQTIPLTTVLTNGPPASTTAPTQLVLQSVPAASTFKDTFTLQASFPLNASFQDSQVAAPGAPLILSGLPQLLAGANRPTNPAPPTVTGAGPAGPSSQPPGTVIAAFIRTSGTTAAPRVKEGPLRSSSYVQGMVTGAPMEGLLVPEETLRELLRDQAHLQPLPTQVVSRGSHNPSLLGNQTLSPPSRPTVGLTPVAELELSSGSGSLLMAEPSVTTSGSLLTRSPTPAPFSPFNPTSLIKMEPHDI
# Method in brief: as §1
# [6] = target: T3, ELK4 (Homo sapiens, UniProt P28324-2 1-405); conditions: protein: recombinant; tags: N-terminal GST; dsDNA, one strand shown
# T3 sequence: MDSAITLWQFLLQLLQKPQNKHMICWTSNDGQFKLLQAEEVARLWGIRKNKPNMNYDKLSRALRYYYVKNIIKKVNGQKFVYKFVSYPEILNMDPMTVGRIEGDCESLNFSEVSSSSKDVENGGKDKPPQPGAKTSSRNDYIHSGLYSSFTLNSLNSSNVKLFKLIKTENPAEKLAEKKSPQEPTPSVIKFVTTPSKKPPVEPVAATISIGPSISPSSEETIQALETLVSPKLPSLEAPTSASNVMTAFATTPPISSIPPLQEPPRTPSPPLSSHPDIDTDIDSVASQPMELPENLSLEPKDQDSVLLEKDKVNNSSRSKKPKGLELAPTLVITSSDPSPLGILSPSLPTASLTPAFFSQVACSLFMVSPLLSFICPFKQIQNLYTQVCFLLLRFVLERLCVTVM
# Method in brief: as §1
# [7] = target: T4, ETV2 (Homo sapiens, UniProt O00321 1-342); conditions: protein: recombinant; tags: N-terminal GST; dsDNA, one strand shown
# T4 sequence: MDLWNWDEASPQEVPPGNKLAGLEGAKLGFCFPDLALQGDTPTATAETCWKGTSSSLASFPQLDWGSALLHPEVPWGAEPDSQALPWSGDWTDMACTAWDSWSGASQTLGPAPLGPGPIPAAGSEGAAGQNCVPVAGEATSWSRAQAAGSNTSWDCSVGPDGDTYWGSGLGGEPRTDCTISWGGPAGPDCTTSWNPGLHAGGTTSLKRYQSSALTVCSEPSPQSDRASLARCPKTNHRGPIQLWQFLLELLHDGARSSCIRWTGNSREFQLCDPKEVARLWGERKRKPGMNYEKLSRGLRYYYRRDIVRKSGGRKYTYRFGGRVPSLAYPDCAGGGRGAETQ
# Method in brief: as §1
# [8] = target: T5, ELF3 (Homo sapiens, UniProt P78545 1-371); conditions: protein: recombinant; tags: N-terminal GST; dsDNA, one strand shown
# T5 sequence: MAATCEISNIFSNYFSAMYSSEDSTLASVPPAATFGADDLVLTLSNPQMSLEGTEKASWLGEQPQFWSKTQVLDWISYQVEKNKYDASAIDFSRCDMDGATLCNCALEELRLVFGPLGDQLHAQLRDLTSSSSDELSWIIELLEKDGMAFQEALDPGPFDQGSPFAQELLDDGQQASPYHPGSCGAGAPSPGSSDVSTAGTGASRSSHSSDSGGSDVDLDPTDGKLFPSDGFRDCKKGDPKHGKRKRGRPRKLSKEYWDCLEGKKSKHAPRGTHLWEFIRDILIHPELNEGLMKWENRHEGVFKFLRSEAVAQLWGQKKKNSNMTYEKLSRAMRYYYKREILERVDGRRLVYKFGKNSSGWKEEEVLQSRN
# Method in brief: as §1
# [9] = target: CRX (Homo sapiens, UniProt O43186 1-299); conditions: protein: recombinant; tags: N-terminal GST; dsDNA, one strand shown
# Sequence of CRX (O43186 whole entry): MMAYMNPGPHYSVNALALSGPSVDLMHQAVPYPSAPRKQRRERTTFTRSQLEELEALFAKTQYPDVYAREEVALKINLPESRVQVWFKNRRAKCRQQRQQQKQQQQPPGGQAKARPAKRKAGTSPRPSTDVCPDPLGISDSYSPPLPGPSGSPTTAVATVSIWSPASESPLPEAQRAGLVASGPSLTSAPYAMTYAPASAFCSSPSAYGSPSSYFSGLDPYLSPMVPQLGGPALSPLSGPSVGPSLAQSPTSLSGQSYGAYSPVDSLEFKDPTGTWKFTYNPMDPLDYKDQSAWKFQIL
# Method in brief: as §1
# [10] = target: ETV1 (Homo sapiens, UniProt P50549 1-477); conditions: protein: recombinant; tags: N-terminal GST; dsDNA, one strand shown
# Sequence of ETV1 (P50549 whole entry): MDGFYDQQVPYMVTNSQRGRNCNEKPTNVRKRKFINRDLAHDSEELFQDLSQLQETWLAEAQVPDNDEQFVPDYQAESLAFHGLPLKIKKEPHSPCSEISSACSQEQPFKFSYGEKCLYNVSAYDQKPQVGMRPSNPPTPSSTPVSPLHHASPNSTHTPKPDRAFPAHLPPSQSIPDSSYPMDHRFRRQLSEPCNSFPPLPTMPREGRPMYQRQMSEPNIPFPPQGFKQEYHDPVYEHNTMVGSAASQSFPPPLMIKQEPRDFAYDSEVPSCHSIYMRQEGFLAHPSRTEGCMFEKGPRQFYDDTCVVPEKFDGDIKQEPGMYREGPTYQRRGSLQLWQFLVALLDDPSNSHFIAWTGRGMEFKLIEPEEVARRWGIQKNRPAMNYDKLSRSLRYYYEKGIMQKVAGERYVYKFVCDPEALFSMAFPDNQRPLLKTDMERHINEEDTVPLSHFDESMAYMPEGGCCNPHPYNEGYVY
# Method in brief: as §1
# [11] = target: T6, ERF (Homo sapiens, UniProt P50548 1-548); conditions: protein: recombinant; tags: N-terminal GST; dsDNA, one strand shown
# T6 sequence: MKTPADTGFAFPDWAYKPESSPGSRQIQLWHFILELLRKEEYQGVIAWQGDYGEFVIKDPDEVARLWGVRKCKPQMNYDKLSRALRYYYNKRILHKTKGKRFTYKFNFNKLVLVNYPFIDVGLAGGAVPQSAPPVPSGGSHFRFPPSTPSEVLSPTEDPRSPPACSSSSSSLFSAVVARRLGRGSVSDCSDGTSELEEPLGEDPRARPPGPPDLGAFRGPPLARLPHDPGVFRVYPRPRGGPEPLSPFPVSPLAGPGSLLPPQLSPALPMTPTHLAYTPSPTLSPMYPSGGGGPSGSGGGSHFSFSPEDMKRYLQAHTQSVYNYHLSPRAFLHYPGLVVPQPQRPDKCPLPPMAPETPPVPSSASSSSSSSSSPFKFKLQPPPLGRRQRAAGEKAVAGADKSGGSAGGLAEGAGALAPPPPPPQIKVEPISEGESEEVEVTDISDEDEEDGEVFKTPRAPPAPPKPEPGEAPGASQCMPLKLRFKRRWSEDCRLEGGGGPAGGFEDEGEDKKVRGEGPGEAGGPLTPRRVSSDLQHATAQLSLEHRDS
# Method in brief: as §1
# [12] = target: T7, ETV3L (Homo sapiens, UniProt Q6ZN32 1-361); conditions: protein: recombinant; tags: N-terminal GST; dsDNA, one strand shown
# T7 sequence: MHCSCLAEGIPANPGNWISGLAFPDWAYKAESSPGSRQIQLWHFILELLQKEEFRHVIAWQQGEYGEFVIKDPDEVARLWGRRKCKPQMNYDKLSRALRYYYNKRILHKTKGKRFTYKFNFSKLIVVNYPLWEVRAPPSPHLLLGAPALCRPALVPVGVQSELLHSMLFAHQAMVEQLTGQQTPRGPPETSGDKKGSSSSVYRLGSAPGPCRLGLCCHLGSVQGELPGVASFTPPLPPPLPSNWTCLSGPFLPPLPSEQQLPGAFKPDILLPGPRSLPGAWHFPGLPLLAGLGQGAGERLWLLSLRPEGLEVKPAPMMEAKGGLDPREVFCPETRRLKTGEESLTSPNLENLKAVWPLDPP
# Method in brief: as §1
# [13] = target: T8, ETS2 (Homo sapiens, UniProt P15036 1-469); conditions: protein: recombinant; tags: N-terminal GST; dsDNA, one strand shown
# T8 sequence: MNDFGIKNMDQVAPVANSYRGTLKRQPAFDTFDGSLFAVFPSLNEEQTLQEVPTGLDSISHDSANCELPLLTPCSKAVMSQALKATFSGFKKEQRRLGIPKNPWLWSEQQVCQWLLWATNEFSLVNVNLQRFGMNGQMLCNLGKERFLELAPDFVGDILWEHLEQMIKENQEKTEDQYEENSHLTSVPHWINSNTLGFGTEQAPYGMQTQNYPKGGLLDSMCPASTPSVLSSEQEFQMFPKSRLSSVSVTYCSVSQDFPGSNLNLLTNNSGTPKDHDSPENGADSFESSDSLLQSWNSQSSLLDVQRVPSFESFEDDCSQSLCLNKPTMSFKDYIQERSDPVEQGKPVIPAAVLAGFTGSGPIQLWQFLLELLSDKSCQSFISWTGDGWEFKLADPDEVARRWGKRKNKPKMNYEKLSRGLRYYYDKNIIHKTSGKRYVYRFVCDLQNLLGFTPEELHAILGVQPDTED
# Method in brief: as §1
# [14] = target: T9, SPDEF (Homo sapiens, UniProt O95238 1-335); conditions: protein: recombinant; tags: N-terminal GST; dsDNA, one strand shown
# T9 sequence: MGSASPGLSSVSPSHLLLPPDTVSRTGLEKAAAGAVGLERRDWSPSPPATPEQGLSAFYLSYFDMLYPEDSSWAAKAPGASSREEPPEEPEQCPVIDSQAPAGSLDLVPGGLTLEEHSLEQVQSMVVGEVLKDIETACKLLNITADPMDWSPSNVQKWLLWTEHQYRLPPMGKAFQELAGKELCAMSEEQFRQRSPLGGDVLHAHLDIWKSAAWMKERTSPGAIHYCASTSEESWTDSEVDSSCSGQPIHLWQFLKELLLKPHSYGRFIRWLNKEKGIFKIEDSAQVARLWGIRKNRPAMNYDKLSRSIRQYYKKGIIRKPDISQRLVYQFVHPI
# Method in brief: as §1
# [15] = target: T10, ETV7 (Homo sapiens, UniProt Q9Y603 1-341); conditions: protein: recombinant; tags: N-terminal GST; dsDNA, one strand shown
# T10 sequence: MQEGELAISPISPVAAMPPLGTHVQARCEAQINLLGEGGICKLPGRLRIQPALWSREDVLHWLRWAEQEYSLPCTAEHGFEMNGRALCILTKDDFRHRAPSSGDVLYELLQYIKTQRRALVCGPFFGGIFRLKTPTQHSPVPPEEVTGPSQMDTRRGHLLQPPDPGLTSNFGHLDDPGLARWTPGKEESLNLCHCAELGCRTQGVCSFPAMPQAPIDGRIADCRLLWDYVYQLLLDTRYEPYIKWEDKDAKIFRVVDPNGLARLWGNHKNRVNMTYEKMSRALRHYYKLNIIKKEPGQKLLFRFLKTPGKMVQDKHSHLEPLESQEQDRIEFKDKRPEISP
# Method in brief: as §1
# [16] = target: T11, ELF5 (Homo sapiens, UniProt Q9UKW6-2 1-255); conditions: protein: recombinant; tags: N-terminal GST; dsDNA, one strand shown
# T11 sequence: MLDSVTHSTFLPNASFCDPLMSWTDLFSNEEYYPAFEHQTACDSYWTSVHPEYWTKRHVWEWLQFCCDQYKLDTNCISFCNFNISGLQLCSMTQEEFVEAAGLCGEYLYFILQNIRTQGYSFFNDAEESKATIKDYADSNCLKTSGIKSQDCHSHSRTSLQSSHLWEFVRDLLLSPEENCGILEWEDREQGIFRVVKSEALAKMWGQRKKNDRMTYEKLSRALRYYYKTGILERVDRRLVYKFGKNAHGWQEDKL
# Method in brief: as §1
# [17] = target: T12, ETV3 (Homo sapiens, UniProt P41162-2 1-143); conditions: protein: recombinant; tags: N-terminal GST; dsDNA, one strand shown
# T12 sequence: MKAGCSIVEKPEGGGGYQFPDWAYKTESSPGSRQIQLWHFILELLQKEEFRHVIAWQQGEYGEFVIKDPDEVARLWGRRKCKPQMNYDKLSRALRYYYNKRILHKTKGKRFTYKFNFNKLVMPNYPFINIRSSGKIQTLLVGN
# Method in brief: as §1
# [18] = target: ETV6 (Homo sapiens, UniProt P41212 1-452); conditions: protein: recombinant; tags: N-terminal GST; dsDNA, one strand shown
# Sequence of ETV6 (P41212 whole entry): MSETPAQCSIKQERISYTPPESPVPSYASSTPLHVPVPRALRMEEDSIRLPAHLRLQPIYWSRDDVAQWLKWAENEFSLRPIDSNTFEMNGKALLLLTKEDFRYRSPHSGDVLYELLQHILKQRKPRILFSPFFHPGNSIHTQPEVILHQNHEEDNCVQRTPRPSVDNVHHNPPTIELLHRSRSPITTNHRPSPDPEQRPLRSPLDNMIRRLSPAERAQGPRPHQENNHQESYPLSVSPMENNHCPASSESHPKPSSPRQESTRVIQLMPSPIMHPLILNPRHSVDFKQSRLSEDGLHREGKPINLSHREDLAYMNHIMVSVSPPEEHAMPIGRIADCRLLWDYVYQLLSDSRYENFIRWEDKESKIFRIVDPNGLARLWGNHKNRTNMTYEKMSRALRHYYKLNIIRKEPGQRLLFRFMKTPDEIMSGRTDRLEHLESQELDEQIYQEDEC
# Method in brief: as §1
sequence,measurement,setting,value
CGTAAT,binding signal,[1],"1.19 fold enrichment (6-mer frequency, TF over GST control)"
same,binding signal,[2],"1.21 fold enrichment (6-mer frequency, TF over GST control)"
same,binding signal,[3],"1.5 fold enrichment (6-mer frequency, TF over GST control)"
same,binding signal,[4],"1.14 fold enrichment (6-mer frequency, TF over GST control)"
same,binding signal,[5],"1.22 fold enrichment (6-mer frequency, TF over GST control)"
same,binding signal,[6],"1.17 fold enrichment (6-mer frequency, TF over GST control)"
same,binding signal,[7],"1.17 fold enrichment (6-mer frequency, TF over GST control)"
same,binding signal,[8],"1.29 fold enrichment (6-mer frequency, TF over GST control)"
same,binding signal,[9],"1.94 fold enrichment (6-mer frequency, TF over GST control)"
same,binding signal,[10],"1.24 fold enrichment (6-mer frequency, TF over GST control)"
same,binding signal,[11],"1.24 fold enrichment (6-mer frequency, TF over GST control)"
same,binding signal,[12],"1.25 fold enrichment (6-mer frequency, TF over GST control)"
same,binding signal,[13],"1.14 fold enrichment (6-mer frequency, TF over GST control)"
same,binding signal,[14],"1.19 fold enrichment (6-mer frequency, TF over GST control)"
same,binding signal,[15],"1.19 fold enrichment (6-mer frequency, TF over GST control)"
same,binding signal,[16],"1.2 fold enrichment (6-mer frequency, TF over GST control)"
same,binding signal,[17],"1.19 fold enrichment (6-mer frequency, TF over GST control)"
same,binding signal,[18],"1.2 fold enrichment (6-mer frequency, TF over GST control)"
